Among the data in PubChem BioAssay (EPA / NIEHS) are outcome and AC50 values, retold here.

Each structure is given as a SMILES string. “And” between values parts separate entries of the source, which are not always exact repeats. Identical values can stand only once. More than one record can exist for a structure, and the calls need not agree. The source made the active and inactive calls. How the source made its calls: active means hit-call score of the fitted dose curve at least 0.9, where 1 is the maximum; inactive means score below 0.9.

Read-out in this assay: Interleukin-8 (IL8), CXCL8 (gene 3576)
Description: BSK_hDFCGF_IL8: BioMAP Diversity Plus: hDFCGF Assay for Interleukin-8 (IL8) Biomarker Activity (AID 2283058). Particulars: primary human foreskin fibroblasts; actives raise or lower the signal. On the procedure: BSK_hDFCGF is a cell-based, multiplexed-readout assay that uses foreskin fibroblast, a human skin primary cell, with measurements taken at 24 hours after chemical dosing in a 96-well plate.BSK_hDFCGF_IL8 is an assay component measured in the BSK_hDFCGF assay. It measures IL-8 antibody related to regulation of gene expression using ELISA technology.Data from the assay component BSK_hDFCGF_IL8 was analyzed into 1 assay endpoint. This assay endpoint, BSK_hDFCGF_IL8, was analyzed with bidirectional fitting relative to DMSO as the negative control and baseline of activity. Using a type of binding reporter, gain or loss-of-signal activity can be used to understand changes in the signaling as they relate to the gene CXCL8. Furthermore, this assay endpoint can be referred to as a primary readout, because this assay has produced multiple assay endpoints where this one serves a signaling function. To generalize the intended target to other relatable targets, this assay endpoint is annotated to the cytokine intended target family, where the subfamily is interleukins.
The levels of cell surface (or secreted, indicated by the prefix "s") biomarker endpoints were measured by ELISA. Overt cytotoxicity to cells in confluent adherent cultures (all systems other than the BT system) was assessed by measuring total protein levels using sulforhodamine B (SRB) staining in parallel cultures at the time of biomarker measurements, indicated as SRB endpoints. For proliferation assays for adherent cell types, individual cell types are cultured at sub-confluence and relative cell numbers quantified by SRB staining at time points optimized for each system (48 h: 3C and CASM3C systems; 72 h: BT and HDF3CGF systems; 96 h: SAg system). SRB was performed by staining cells with 0.1% SRB after fixation with 10% TCA and reading wells at 560 nm.Viability and proliferation of PBMC (T cells) was quantified by Alamar Blue reduction for the SAg and BT systems. For PBMC viability (referred to as PBMC Cytotoxicity within the assay endpoint names), cells were plated (75,000/well in a 96-well plate) and then chemical samples added for 1 h before addition of activators, SEB and TSST-1 (20 ng/mL final concentration each). Cells were incubated for 90 h. Then, Alamar Blue (20 uL/well) (Invitrogen, Cat DAL1100) was added for 6 h, and the plates were read with a fluorescence microplate reader at 546/580 nm (excitation/emission). For PBMC proliferation, cells were plated and activated as above but incubated for only 16 h prior to addition of Alamar Blue. Plates were read after 6 h.
On to `Nc1nc(N)nc(-c2ccccc2)n1`, for which the result was inactive.
The same measure, in the same setting: as for `C=CC(=O)OCCCCCCCC(C)C`, the entry is “inactive”.
Still for that read-out and setting: for `CC(Cl)COP(=O)(OCC(C)Cl)OCC(C)Cl` (stereo not given) the value was “inactive”; for `CCNc1nc(NC(C)(C)C)nc(OC)n1`, “inactive”; for `Nc1ccc(C(=O)O)cc1`, “inactive”.
The same measure, in the same setting: as for `Cc1ccc([N+](=O)[O-])cc1N`, the entry is “inactive”; as for `CCN1CN(CC)CN(CC)C1`, “inactive”.
With `CC=C(C)C(C)=O`, the outcome was inactive.
Still for that read-out and setting: as for `Fc1ccc(Br)cc1`, the entry is “inactive”.
Take `C=CC(=O)OCC(C)OCC(C)OCC(C)OC(=O)C=C` (stereo not given): the AC50 is 33.1 µM (active).
`c1ccc(Nc2cccc3ccccc23)cc1`: the AC50 was 35.1 µM (active) and 36.6 µM (active).
Regarding `CC/C=C\CCOC(=O)c1ccccc1O`, the result was inactive.
On the same count and under the same terms, for `CC(CCC(=O)O)(c1ccc(O)cc1)c1ccc(O)cc1` the value was “inactive”; for `O=C(O)C(F)(F)C(F)(F)C(F)(F)C(F)(F)C(=O)O`, “inactive”; for `C=CC(=O)NC(C)(C)C`, “inactive”.
Still for that read-out and setting: for `CC(c1cc(C(C)(C)C)cc(C(C)(C)C)c1O)c1cc(C(C)(C)C)cc(C(C)(C)C)c1O` the value was “inactive”; for `Clc1cc(Cl)c(Cl)c(Cl)c1Cl`, “inactive”.
The same measure, in the same setting: as for `Nc1cccc(N)n1`, the entry is “inactive”; as for `CC(C)[N+](C)(CCOC(=O)C1c2ccccc2Oc2ccccc21)C(C)C`, “inactive”.
Consider `C1CNCCN1`, for which the outcome was inactive.
Regarding `C=C(C)C(=O)OCCCCCCCCCCCC`, the result was inactive.
Same read-out and setting: as for `COc1ccc(C(=O)c2ccccc2)c(O)c1`, the entry is “inactive”; as for `c1ccc2sc(SSN3CCOCC3)nc2c1`, “inactive”.
Regarding `CC(C)C(=O)OCCc1ccccc1`, the result was inactive.
On the same count and under the same terms, as for `CCCCCCCCCCCC(C)=O`, the entry is “inactive”; as for `CC(C)CCCCCOC(=O)CS`, “inactive”.
Take `CCCCCCOC(=O)CCCCC(=O)OCCCCCC`: the result was inactive.
Still for that read-out and setting: as for `CCCCC1C(=O)N(c2ccccc2)N(c2ccccc2)C1=O`, the entry is “inactive”; as for `CC1=CC=C(C(C)C)CC1`, “inactive”; as for `c1ccc2c(c1)[nH]c1ccccc12`, “inactive”.
The same measure, in the same setting: as for `CCCCCCC=O`, the entry is “inactive”; as for `CCC1(C)C(=O)N(Cl)C(=O)N1Cl` (stereo not given), “inactive”.
In the case of `C[N+](C)(C)CCCNS(=O)(=O)C(F)(F)C(F)(F)C(F)(F)C(F)(F)C(F)(F)C(F)(F)C(F)(F)C(F)(F)F`, the AC50 is 49.3 µM (active) and 45.2 µM (active).
Turning to `O=C(Cl)c1c(Cl)c(Cl)c(C(=O)Cl)c(Cl)c1Cl`, the result was inactive.
The same measure, in the same setting: for `CCOC(=O)/C=C\C(=O)OCC` the value was “inactive”; for `O=C1CCCCCCCCCCC1`, “inactive”; for `Oc1ccccc1Cc1ccccc1O`, “inactive”.
Same read-out and setting: for `Oc1ccc(/C=C/c2cc(O)cc(O)c2)cc1` the value was “inactive”.
Consider `COc1ccc(C(=O)/C(Br)=C\C(=O)O)cc1`, for which the outcome was inactive and the AC50 was 38.9 µM (active).
